Drawing on PubChem BioAssay (NCATS), this text covers Potency for 12 molecules.

Results filed as inconclusive are left out. Entries that show only a call come without a potency. Active and inactive are the calls of the source. The call rests on the fitted dose curve; in most records, active means well fitted curve in the direction sought with a large enough effect; inconclusive means small, poorly fitted or top-dose-only effect, or another doubt; inactive means no such curve, though single readings can be large; an effect the other way counts as inactive or inconclusive.

Assay [1] has as its target Aldehyde dehydrogenase, mitochondrial (Homo sapiens) (UniProt P05091). The assay is described as follows: qHTS for Inhibitors of the Aldehyde Dehydrogenase Family (ALDH2) Primary screen (AID 2061308; further: nearly all actives have a fitted effect of over 55% in size). (Quantitative high-throughput screening tests each substance at several concentrations.)
Assay [2] concerns the target Retinaldehyde dehydrogenase 3 (Homo sapiens) (UniProt P47895). The assay is described as follows: qHTS for Inhibitors of the Aldehyde Dehydrogenase Family (ALDH1A3) Primary screen (AID 2061315).

As for `OC(CNc1ccccc1)Cn1c2ccc(Br)cc2c2cc(Br)ccc21` (centres undefined), the Potency result in assay [1] and in assay [2] was “inactive” throughout.

Consider `CN1CCc2cc3c(cc2[C@H]1[C@@H]1OC(=O)c2c1ccc1c2OCO1)OCO3`, for which the Potency entry in assay [1] and in assay [2] was “inactive” throughout.

For `Cc1cc(-c2nnc3n2CCCCC3)c(C)n1-c1cccnc1`, the Potency result in assay [1] and in assay [2] was “inactive” in each case.

For the molecule `COC1CC(O[C@H]2CC[C@@]3(C)C(CCC4C3CC[C@]3(C)[C@@H](C5=CC(=O)OC5)CC[C@]43O)C2)OC(C)C1O` (some centres undefined), the Potency entry in assay [1] and in assay [2] was “inactive” in each case.

`C=C(C)[C@@]12O[C@@H]1[C@@]1(C)C(=CC2=O)CC[C@@H](OC(C)=O)[C@@H]1C`: the Potency entry in assay [1] and in assay [2] was “inactive” throughout.

As to `COc1c(C(C)C)cc2c(c1O)[C@@]1(C(=O)O)CCCC(C)(C)C1CC2` (some centres undefined), the Potency result in assay [1] and in assay [2] was “inactive” throughout.

In the case of `CCOc1ccc(CCNC(=O)c2cc3ccccc3n2Cc2cccc(C)n2)cc1OCC`, the Potency result in assay [1] and in assay [2] was “inactive” throughout.

With `CC(=O)OC1CC(O)C2(C)C(CC(OC(C)=O)C3(C)C2CCC2(C)C(c4ccoc4)C(=O)C4OC423)C1(C)C` (centres undefined), the Potency entry in assay [1] and in assay [2] was “inactive” throughout.

On to `Cn1cc(Cl)c(C2N=C(Nc3nc4ccccc4o3)NC3=C2C(=O)CCC3)n1` (centres undefined), for which the Potency entry in assay [1] and in assay [2] was “inactive” throughout.

With `O=C(Nc1ncc(Cc2ccc(C(F)(F)F)cc2)s1)c1cnc(-c2ccccc2)o1`, the Potency entry in assay [1] and in assay [2] was “inactive” each time.

For the molecule `C[C@]12CC[C@H](O[C@@H]3O[C@H](CO)[C@@H](O)[C@H](O)[C@H]3O)CC1=CC[C@@H]1C2CC[C@]2(C)[C@@H](C3=CC(=O)OC3)CC[C@]12O` (some centres undefined), the Potency result in assay [1] and in assay [2] was “inactive” in each case.

As to `O=S(=O)(Nc1cccc2ccncc12)c1ccc(NCc2cccc(Cl)c2O)cc1`, the Potency entry in assay [1] and in assay [2] was “inactive” throughout.
